Structures are written as SMILES.

For four molecules, inhibition results are on record in ChEMBL document CHEMBL1961873, “Compounds: GSK PKIS; Assays: Nanosyn kinase panel” (2012).

Experiment [1] has as its target Ribosomal protein S6 kinase alpha-6 (Homo sapiens) (UniProt Q9UK32). As to conditions: at 1 µM.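 Further: each value is a mean inhibition of RSK4 from a GSK PKIS panel screen.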
Experiment [2] deals with T1, Serine/threonine-protein kinase Sgk1 (Homo sapiens) (UniProt O00141).
T1 sequence (whole entry): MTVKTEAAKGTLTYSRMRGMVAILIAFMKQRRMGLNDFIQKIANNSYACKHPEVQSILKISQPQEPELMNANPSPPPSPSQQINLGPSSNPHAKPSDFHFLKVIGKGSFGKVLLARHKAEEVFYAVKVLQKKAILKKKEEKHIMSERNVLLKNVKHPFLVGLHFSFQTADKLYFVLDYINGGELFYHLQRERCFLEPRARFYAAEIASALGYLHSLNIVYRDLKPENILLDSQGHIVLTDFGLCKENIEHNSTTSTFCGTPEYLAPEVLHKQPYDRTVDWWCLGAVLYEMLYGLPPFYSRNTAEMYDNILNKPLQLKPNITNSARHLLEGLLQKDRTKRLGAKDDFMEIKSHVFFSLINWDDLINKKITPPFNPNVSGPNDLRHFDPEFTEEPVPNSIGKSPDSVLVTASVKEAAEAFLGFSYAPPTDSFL
As to conditions: at 0.1 µM.

For experiment [3], the target named is T1, Serine/threonine-protein kinase Sgk1 (Homo sapiens). As to conditions: at 1 µM.
Experiment [4] addresses T2, Serine/threonine-protein kinase Sgk2 (Homo sapiens) (UniProt Q9HBY8).
T2 sequence (whole entry): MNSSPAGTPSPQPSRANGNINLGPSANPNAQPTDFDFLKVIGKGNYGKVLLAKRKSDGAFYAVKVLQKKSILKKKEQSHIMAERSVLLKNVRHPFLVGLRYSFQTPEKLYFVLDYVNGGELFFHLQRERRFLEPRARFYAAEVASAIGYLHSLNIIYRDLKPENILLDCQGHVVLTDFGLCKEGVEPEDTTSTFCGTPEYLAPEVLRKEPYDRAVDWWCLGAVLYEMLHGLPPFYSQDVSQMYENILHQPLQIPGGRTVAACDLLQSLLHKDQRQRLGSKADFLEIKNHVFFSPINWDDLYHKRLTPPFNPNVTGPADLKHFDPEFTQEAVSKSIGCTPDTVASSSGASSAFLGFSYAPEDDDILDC
As to conditions: at 0.1 µM.

The target in experiment [5] is T2, Serine/threonine-protein kinase Sgk2 (Homo sapiens). As to conditions: at 1 µM.
In experiment [6] the target is T3, Serine/threonine-protein kinase Sgk3 (Homo sapiens) (UniProt Q96BR1).
T3 sequence (whole entry): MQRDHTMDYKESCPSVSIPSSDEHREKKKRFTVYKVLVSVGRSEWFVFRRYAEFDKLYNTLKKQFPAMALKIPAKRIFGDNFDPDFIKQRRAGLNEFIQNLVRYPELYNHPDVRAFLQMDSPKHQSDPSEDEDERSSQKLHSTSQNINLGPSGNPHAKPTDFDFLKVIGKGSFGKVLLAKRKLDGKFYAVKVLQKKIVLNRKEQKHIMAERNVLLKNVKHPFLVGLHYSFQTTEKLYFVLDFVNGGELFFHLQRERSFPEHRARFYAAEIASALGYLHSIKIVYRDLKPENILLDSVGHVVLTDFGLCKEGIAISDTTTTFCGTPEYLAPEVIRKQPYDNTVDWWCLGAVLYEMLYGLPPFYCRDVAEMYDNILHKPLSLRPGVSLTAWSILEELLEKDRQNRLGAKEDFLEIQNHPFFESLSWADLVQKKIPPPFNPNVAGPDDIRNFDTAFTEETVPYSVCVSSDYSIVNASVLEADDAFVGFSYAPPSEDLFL
The settings on record: at 0.1 µM.

Experiment [7] addresses T3, Serine/threonine-protein kinase Sgk3 (Homo sapiens). The settings on record: at 1 µM.
For experiment [8], the target named is 5'-AMP-activated protein kinase catalytic subunit alpha-1 (Homo sapiens) (UniProt Q13131). As to conditions: at 0.1 µM.
The target is the same in experiment [9]. The settings on record: at 1 µM.
The target in experiment [10] is 5'-AMP-activated protein kinase catalytic subunit alpha-2 (Homo sapiens) (UniProt P54646). As to conditions: at 0.1 µM.
The target is the same in experiment [11]. As to conditions: at 1 µM.
The target in experiment [12] is T4, NUAK family SNF1-like kinase 1 (Homo sapiens) (UniProt O60285).
T4 sequence (whole entry): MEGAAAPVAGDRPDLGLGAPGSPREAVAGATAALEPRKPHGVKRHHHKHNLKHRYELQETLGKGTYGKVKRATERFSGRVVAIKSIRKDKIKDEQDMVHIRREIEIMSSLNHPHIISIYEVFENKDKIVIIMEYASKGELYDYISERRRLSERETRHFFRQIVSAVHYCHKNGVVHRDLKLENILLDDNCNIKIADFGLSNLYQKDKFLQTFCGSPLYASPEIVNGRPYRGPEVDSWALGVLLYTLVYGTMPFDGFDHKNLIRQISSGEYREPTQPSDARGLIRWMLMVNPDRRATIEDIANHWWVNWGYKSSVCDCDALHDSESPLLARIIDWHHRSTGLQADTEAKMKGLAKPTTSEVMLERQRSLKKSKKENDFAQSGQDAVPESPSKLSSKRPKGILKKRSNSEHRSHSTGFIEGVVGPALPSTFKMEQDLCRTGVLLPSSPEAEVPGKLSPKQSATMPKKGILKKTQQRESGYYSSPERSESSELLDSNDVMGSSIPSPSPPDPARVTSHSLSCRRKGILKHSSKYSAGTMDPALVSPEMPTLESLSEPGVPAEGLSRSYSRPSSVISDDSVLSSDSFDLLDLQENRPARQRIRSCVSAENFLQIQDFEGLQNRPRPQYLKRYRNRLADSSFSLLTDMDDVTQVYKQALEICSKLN
The settings on record: at 0.1 µM.

Experiment [13] concerns the target T4, NUAK family SNF1-like kinase 1 (Homo sapiens). The settings on record: at 1 µM.
In experiment [14] the target is T5, Serine/threonine-protein kinase BRSK1 (Homo sapiens) (UniProt Q8TDC3).
T5 sequence (whole entry): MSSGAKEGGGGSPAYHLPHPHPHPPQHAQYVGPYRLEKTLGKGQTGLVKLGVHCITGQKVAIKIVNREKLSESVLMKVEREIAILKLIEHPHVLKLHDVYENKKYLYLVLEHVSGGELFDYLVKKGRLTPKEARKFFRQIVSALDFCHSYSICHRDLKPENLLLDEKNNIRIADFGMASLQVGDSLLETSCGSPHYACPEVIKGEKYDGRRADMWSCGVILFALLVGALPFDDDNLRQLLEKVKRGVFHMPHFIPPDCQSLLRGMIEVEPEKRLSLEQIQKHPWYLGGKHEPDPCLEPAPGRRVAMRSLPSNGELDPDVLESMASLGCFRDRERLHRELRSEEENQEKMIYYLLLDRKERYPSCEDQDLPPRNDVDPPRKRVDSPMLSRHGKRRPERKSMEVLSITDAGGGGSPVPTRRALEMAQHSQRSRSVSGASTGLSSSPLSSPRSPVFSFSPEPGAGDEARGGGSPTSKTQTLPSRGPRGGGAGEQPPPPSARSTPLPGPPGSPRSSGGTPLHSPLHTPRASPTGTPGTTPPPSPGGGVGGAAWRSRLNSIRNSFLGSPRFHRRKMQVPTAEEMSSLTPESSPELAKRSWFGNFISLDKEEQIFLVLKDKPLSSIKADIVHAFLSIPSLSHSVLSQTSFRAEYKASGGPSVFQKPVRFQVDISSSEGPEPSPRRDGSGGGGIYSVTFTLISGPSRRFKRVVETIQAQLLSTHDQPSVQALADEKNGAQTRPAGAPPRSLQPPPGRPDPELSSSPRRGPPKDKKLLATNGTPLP
The settings on record: at 0.1 µM.

For experiment [15], the target named is T5, Serine/threonine-protein kinase BRSK1 (Homo sapiens). The settings on record: at 1 µM.
Experiment [16] deals with T6, Serine/threonine-protein kinase BRSK2 (Homo sapiens) (UniProt Q8IWQ3).
T6 sequence (whole entry): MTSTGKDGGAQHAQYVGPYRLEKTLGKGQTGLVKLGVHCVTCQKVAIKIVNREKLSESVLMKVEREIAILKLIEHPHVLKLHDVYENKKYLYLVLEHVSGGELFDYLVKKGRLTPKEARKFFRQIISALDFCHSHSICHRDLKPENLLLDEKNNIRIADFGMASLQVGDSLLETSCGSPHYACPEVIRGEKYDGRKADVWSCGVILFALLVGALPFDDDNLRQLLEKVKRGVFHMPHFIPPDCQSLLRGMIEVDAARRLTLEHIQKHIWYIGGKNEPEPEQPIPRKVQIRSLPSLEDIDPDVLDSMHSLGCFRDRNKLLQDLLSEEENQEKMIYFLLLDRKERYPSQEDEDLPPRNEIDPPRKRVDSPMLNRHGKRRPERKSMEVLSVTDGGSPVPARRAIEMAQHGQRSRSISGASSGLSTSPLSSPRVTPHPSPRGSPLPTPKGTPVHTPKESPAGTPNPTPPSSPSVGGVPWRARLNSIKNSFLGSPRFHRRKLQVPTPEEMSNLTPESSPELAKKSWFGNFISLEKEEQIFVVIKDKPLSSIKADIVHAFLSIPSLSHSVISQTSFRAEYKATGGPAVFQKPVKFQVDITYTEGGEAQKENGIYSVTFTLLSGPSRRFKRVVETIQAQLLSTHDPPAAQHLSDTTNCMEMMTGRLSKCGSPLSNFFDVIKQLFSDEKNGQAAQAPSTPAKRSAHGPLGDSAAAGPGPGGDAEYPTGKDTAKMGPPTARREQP
As to conditions: at 0.1 µM.

The target in experiment [17] is T6, Serine/threonine-protein kinase BRSK2 (Homo sapiens). The settings on record: at 1 µM.
Experiment [18] concerns the target Calcium/calmodulin-dependent protein kinase type 1D (Homo sapiens) (UniProt Q8IU85). The settings on record: at 0.1 µM.
For experiment [19] the target is unchanged. As to conditions: at 1 µM.
Experiment [20] has as its target Calcium/calmodulin-dependent protein kinase type II subunit alpha (Homo sapiens) (UniProt Q9UQM7). As to conditions: at 0.1 µM.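 Further: reported values are averages (mean inhibition of CAMK2A).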

5'-AMP-activated protein kinase catalytic subunit alpha-1 (Homo sapiens), sequence (Q13131 whole entry, looked up): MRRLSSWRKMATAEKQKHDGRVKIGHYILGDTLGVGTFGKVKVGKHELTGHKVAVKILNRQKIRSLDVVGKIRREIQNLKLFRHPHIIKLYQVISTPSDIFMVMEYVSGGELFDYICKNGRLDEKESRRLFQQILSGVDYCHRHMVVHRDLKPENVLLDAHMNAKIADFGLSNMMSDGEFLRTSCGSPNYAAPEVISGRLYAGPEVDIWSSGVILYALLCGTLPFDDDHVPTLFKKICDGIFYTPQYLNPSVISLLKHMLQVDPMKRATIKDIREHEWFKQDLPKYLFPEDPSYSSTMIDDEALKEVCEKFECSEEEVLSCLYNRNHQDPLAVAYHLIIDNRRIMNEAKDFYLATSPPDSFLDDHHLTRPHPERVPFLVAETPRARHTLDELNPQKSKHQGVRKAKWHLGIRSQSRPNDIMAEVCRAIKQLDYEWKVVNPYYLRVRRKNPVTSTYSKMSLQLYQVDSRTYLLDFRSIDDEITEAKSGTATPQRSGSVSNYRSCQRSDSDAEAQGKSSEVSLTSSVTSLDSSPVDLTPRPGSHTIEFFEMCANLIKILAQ
5'-AMP-activated protein kinase catalytic subunit alpha-2 (Homo sapiens), sequence (P54646 whole entry, looked up): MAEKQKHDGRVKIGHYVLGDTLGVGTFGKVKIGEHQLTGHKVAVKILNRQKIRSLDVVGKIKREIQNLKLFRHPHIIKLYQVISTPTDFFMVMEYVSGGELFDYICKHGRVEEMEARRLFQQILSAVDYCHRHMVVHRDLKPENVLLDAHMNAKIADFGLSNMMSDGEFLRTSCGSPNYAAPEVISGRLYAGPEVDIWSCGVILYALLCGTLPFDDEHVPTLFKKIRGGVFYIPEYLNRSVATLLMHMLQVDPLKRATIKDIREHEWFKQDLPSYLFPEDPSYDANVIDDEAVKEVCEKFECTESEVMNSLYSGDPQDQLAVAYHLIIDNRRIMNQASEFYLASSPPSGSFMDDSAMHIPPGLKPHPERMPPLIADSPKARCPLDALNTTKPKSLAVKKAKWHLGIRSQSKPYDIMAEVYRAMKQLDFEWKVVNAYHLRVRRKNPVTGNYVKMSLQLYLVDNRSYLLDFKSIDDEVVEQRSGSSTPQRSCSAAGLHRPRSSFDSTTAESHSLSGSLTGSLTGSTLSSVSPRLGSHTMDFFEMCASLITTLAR
Calcium/calmodulin-dependent protein kinase type 1D (Homo sapiens), sequence (Q8IU85 whole entry, looked up): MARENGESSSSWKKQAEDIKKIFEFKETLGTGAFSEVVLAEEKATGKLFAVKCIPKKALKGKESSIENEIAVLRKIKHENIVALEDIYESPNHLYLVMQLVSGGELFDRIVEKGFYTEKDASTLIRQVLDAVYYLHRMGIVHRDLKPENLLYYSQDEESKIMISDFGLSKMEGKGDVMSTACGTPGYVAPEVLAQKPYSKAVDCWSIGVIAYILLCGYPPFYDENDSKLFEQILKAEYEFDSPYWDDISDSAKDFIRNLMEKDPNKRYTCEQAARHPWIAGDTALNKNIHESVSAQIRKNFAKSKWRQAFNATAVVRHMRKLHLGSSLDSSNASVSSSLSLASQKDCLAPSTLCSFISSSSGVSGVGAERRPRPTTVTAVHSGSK
Ribosomal protein S6 kinase alpha-6 (Homo sapiens), sequence (Q9UK32 whole entry): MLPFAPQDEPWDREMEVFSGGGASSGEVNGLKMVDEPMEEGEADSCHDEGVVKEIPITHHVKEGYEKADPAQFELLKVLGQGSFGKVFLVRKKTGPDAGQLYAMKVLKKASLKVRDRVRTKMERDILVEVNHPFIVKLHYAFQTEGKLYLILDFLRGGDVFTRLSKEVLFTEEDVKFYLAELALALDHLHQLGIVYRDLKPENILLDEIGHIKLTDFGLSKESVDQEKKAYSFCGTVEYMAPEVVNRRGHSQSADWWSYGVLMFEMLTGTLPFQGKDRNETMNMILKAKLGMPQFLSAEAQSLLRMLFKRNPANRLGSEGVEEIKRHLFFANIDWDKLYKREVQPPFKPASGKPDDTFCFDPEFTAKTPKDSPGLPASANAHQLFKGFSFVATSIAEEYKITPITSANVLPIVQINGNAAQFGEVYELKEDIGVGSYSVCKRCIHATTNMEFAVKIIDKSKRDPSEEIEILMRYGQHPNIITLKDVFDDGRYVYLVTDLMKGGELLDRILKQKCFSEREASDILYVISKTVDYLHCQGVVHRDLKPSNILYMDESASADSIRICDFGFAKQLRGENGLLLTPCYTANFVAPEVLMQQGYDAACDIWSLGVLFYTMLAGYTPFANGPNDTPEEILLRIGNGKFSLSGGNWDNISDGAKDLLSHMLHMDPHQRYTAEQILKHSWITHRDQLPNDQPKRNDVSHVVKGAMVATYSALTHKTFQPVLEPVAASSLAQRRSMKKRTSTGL
Calcium/calmodulin-dependent protein kinase type II subunit alpha (Homo sapiens), sequence (Q9UQM7 whole entry): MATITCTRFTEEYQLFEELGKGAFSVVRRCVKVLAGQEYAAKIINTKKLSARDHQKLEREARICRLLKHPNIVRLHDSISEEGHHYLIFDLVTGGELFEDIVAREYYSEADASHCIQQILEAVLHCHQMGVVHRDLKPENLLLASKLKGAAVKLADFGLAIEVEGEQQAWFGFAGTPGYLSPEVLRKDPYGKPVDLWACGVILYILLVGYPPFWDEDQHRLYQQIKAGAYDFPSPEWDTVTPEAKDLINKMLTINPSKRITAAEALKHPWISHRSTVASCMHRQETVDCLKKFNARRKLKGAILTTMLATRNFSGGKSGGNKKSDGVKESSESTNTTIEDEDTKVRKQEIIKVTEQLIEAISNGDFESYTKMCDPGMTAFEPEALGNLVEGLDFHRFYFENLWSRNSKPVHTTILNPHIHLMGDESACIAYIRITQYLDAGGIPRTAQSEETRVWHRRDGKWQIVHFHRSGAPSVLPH

What is called inhibition is the drop in the measured response relative to a control, in per cent. Turning to `NS(=O)(=O)c1ccc(-c2ccc3c(NC(=O)C4CC4)n[nH]c3c2)cc1`, the inhibition is 3.54% in experiment [1]; 0.35% in [2]; 14.6% in [3]; -0.5% in [4]; 3.35% in [5]; -0.5% in [6]. Besides, the inhibition in experiment [7] is -1.93%; in [8], 2.61%; in experiment [9] it was 2.22%; in experiment [10], -0.68%; in experiment [11], 5.62%; in experiment [12], 3.06%. Besides, the inhibition in experiment [13] is 8.32%; in experiment [14] it was 3.64%; in [15], 6.53%; in [16], 4.08%; in experiment [17], 7.2%; in experiment [18] it was -1.85%. Moreover, the values for the inhibition in experiment [19] and in [20] were 0.84% and 3.17%, respectively.
As for `COc1cc(C=NNc2ncnc3c2cnn3Cc2ccccc2)ccc1O`, the inhibition in [1] is 2.26%; in experiment [2] it was -3.31%; in experiment [3], 3.11%; in [4], -3%; in [5], -2.21%; in experiment [6], -2.5%. Besides, the inhibition in [7] is -0.29%; in [8], -1.23%; in [9], -0.19%; in [10] it was -2.17%; in [11], -3.45%; in [12], 7.72%. The inhibition in experiment [13] is 27.6%; in [14], -0.74%; in experiment [15], 1.48%; in experiment [16], 0.53%; in experiment [17] it was 2.95%; in experiment [18] it was 0.1%. Besides, the inhibition is 0.78% in experiment [19] and -5% in experiment [20].
As for `Fc1ccc(-c2ncn(C3CCNCC3)c2-c2ccnc(Oc3ccccc3)n2)cc1`, the inhibition in experiment [1] was -1.23%; in [2], 0.46%; in experiment [3], 0.24%; in experiment [4] it was 0.49%; in experiment [5] it was 2.09%; in experiment [6] it was 0.78%. Moreover, the inhibition in experiment [7] was 2.18%; in experiment [8], 2.1%; in [9], 0.47%; in experiment [10], 2.07%; in experiment [11] it was -1.95%; in [12] it was -1.26%. The inhibition in [13] was 2.38%; in experiment [14] it was -0.19%; in [15] it was -0.55%; in [16] it was 0.01%; in experiment [17] it was 2.57%; in [18] it was -1.05%. Besides, the figures for the inhibition in [19] and in experiment [20] were 0.14% and -0.23%, respectively.
Turning to `COc1cccc(-n2ncc3c(N/N=C/c4ccncc4)ncnc32)c1`, the inhibition in experiment [1] came to 4.33%; in experiment [2], 6.01%; in experiment [3] it was 16.1%; in [4], 4.49%; in [5], 11.9%; in [6], 5.19%. Also, the inhibition in [7] turned out to be 6.6%; in experiment [8], 2.59%; in experiment [9], 9.15%; in [10] it was 2.26%; in experiment [11], 7.87%; in experiment [12] it was 16.1%. Further, the inhibition in [13] was 54.6%; in experiment [14], 11.2%; in experiment [15], 52.5%; in experiment [16], 18.6%; in experiment [17] it was 60.1%; in experiment [18], 0.07%. Also, the values for the inhibition in experiment [19] and in [20] were 2.43% and 4.53%, respectively.
